# PubChem BioAssay (EPA / NIEHS)
# Active and inactive are the calls of the source. Rule for the calls: active = hit-call score of the fitted dose curve at least 0.9, where 1 is the maximum; inactive = score below 0.9.
# How the values were obtained:
# Settings in all cases: mRNA level, 48 h; actives raise or lower the signal
# [1] = read-out: Cytochrome P450 7A1 (Homo sapiens) (UniProt P22680); test: LTEA_HepaRG_CYP7A1: Life Technologies and Expression Analysis (LTEA) Assay for Cytochrome P450 7A1 (CYP7A1) using HepaRG (AID 2283496)
# Procedure, shortened: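 HepaRG cells plated 48 h, then switched to serum-free induction medium and exposed in duplicate for 48 h to 8-point half-log series from 100 uM in 0.5% DMSO. CYP7A1 mRNA by qRT-PCR (TaqMan), normalized to ACTB/GAPDH/POLR2A; bidirectional fit versus DMSO.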
# [2] = read-out: Glutathione S-Transferase (GSTA2), GSTA2 (gene 2939); test: LTEA_HepaRG_GSTA2: Life Technologies and Expression Analysis (LTEA) Assay for Glutathione S-Transferase (GSTA2) using HepaRG (AID 2283497)
# Procedure, shortened: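 HepaRG, 48 h dosing, 8-pt half-log CRC from 100 uM, 0.5% DMSO vehicle, n=2; RNA → Fluidigm TaqMan qRT-PCR; GSTA2 vs ACTB/GAPDH/POLR2A; gain/loss fit vs DMSO.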
# [3] = read-out: Glutamate-cysteine ligase catalytic (GCLC), GCLC (gene 2729); test: LTEA_HepaRG_GCLC: Life Technologies and Expression Analysis (LTEA) Assay for Glutamate-cysteine ligase catalytic (GCLC) using HepaRG (AID 2283498)
# Procedure, shortened: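 Read-out is GCLC transcript level by Fluidigm-based TaqMan qRT-PCR, normalized to three housekeeping genes and fitted in both directions relative to 0.5% DMSO. Human HepaRG cells received chemicals for 48 h, up to 100 uM.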
# [4] = read-out: growth arrest and DNA damage 45 (GADD45G), GADD45G (gene 10912); test: LTEA_HepaRG_GADD45G: Life Technologies and Expression Analysis (LTEA) Assay for growth arrest and DNA damage 45 (GADD45G) using HepaRG (AID 2283499)
# Procedure, shortened: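 Human hepatic HepaRG line treated 48 h with chemicals (eight concentrations, half-log steps from 100 uM); transcript induction or repression of GADD45G scored by qRT-PCR versus DMSO vehicle.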
# [5] = read-out: Glutamate-cysteine ligase regulatory (GCLM), GCLM (gene 2730); test: LTEA_HepaRG_GCLM: Life Technologies and Expression Analysis (LTEA) Assay for Glutamate-cysteine ligase regulatory (GCLM) using HepaRG (AID 2283500)
# Procedure, shortened: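 Cells were plated, cultured 48 h, switched to serum-free induction medium, then dosed in duplicate for 48 h at eight half-log concentrations up to 100 uM. RNA was then profiled by qRT-PCR; gain or loss versus DMSO was fitted.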
# [6] = read-out: Glutathione S-transferase M3 (GSTM3), GSTM3 (gene 2947); test: LTEA_HepaRG_GSTM3: Life Technologies and Expression Analysis (LTEA) Assay for Glutathione S-transferase M3 (GSTM3) using HepaRG (AID 2283501)
# Procedure, shortened: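 Changes in GSTM3 expression, an oxidative-stress marker, were scored by bidirectional curve fitting against 0.5% DMSO vehicle. Human HepaRG cultures received chemicals for 48 h in duplicate, highest concentration 100 uM with half-log dilutions.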
# [7] = read-out: Heat shock 70 kDa protein 1 (HSPA1A), gene 3303; test: LTEA_HepaRG_HSPA1A: Life Technologies and Expression Analysis (LTEA) Assay for Heat shock 70 kDa protein 1 (HSPA1A) using HepaRG (AID 2283502)
# Procedure, shortened: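 Readout is HSPA1A transcript level by microfluidic qRT-PCR, normalized to three housekeeping genes and analysed for gain or loss of signal relative to 0.5% DMSO. Human HepaRG cultures received test chemicals for 48 h at up to 100 uM.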
# [8] = read-out: Hypoxia-inducible factor 1-alpha (Homo sapiens) (UniProt Q16665); test: LTEA_HepaRG_HIF1A: Life Technologies and Expression Analysis (LTEA) Assay for Hypoxia-inducible factor 1 (HIF1A) Trancription factor using HepaRG (AID 2283503)
# Procedure, shortened: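 Differentiated HepaRG cells in serum-free induction medium exposed 48 h, in duplicate, to 8-point half-log series from 100 uM in 0.5% DMSO. HIF1A mRNA measured by TaqMan qRT-PCR, normalized to ACTB/GAPDH/POLR2A, fitted bidirectionally versus DMSO.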
# [9] = read-out: 3-Hydroxy-3-Methylglutaryl-CoA Synthase 2 (HMGCS2), HMGCS2 (gene 3158); test: LTEA_HepaRG_HMGCS2: Life Technologies and Expression Analysis (LTEA) Assay for 3-Hydroxy-3-Methylglutaryl-CoA Synthase 2 (HMGCS2) using HepaRG (AID 2283504)
# Procedure, shortened: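 Expression of HMGCS2 in human HepaRG liver cells is measured by qRT-PCR 48 h after dosing (highest 100 uM, half-log series, 0.5% DMSO). Values come from bidirectional concentration-response fitting with DMSO as baseline.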
# HGF (gene 3082) = test: LTEA_HepaRG_HGF: Life Technologies and Expression Analysis (LTEA) Assay for Hepatocyte Growth Facto (HGF) using HepaRG (AID 2283505)
# Procedure, shortened: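 Gain or loss of HGF mRNA in human HepaRG liver cells after 48 h chemical exposure; eight concentrations up to 100 uM with 0.5% DMSO vehicle, quantified by TaqMan qRT-PCR.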
# [10] = read-out: Insulin Like Growth Factor 1 (IGF1), IGF1 (gene 3479); test: LTEA_HepaRG_IGF1: Life Technologies and Expression Analysis (LTEA) Assay for Insulin Like Growth Factor 1 (IGF1) using HepaRG (AID 2283506)
# Procedure, shortened: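 HepaRG, plated 48 h, then switched to serum-free induction media; test chemical 8-pt half-log from 100 uM (0.5% DMSO), duplicate, 48 h. Lysis in RLT, TaqMan qRT-PCR, norm. ACTB/GAPDH/POLR2A. Bidirectional fit vs DMSO.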
# [11] = read-out: Intercellular Adhesion Molecule 1 (ICAM1), ICAM1 (gene 3383); test: LTEA_HepaRG_ICAM1: Life Technologies and Expression Analysis (LTEA) Assay for Intercellular Adhesion Molecule 1 (ICAM1) using HepaRG (AID 2283507)
# Procedure, shortened: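 Gain or loss of transcript in HepaRG hepatic cells is quantified by qRT-PCR after 48 h chemical exposure (up to 100 uM, half-log steps), with DMSO as baseline.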
# [12] = read-out: Interleukin 6 (IL6), IL6 (gene 3569); test: LTEA_HepaRG_IL6: Life Technologies and Expression Analysis (LTEA) Assay for Interleukin 6 (IL6) using HepaRG (AID 2283509)
# Procedure, shortened: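 HepaRG, ~100,000 cells/well, 48 h pre-culture; serum-free induction medium; cmpd 8-pt half-log from 100 uM, 0.5% DMSO, duplicate, 48 h. Lysis in RLT, TaqMan qRT-PCR; gain or loss vs DMSO.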
# [13] = read-out: Interleukin 6 Receptor (IL6R), IL6R (gene 3570); test: LTEA_HepaRG_IL6R: Life Technologies and Expression Analysis (LTEA) Assay for Interleukin 6 Receptor (IL6R) using HepaRG (AID 2283510)
# Procedure, shortened: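 Readout is IL6R transcript level by TaqMan qRT-PCR, normalized to three housekeeping genes and fitted bidirectionally against 0.5% DMSO controls. Human HepaRG cells received chemicals for 48 h in serum-free induction medium, highest concentration 100 uM.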
# [14] = read-out: Potassium channel subfamily K member 1 (KCNK1), KCNK1 (gene 3775); test: LTEA_HepaRG_KCNK1: Life Technologies and Expression Analysis (LTEA) Assay for Potassium channel subfamily K member 1 (KCNK1) using HepaRG (AID 2283511)
# Procedure, shortened: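 Gain or loss of KCNK1 mRNA is the read-out, quantified by qRT-PCR against three housekeeping genes after 48 h chemical treatment of human HepaRG liver cells. Concentrations ran from 100 uM downward in half-log steps, vehicle 0.5% DMSO.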
# [15] = read-out: Keratin 19 (KRT19), KRT19 (gene 3880); test: LTEA_HepaRG_KRT19: Life Technologies and Expression Analysis (LTEA) Assay for Keratin 19 (KRT19) using HepaRG (AID 2283512)
# Procedure, shortened: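 Gene-expression endpoint in the human liver line HepaRG after 48 h exposure to up to 100 uM test chemical with 0.5% DMSO vehicle; KRT19 mRNA by qRT-PCR, analyzed bidirectionally versus DMSO.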
# [16] = read-out: JUN Transcription Factor, JUN (gene 3725); test: LTEA_HepaRG_JUN: Life Technologies and Expression Analysis (LTEA) Assay for JUN Transcription Factor using HepaRG (AID 2283513)
# Procedure, shortened: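 Cells plated 48 h, medium switched to serum-free induction medium, then dosed 48 h (100 uM top, half-log dilutions, 0.5% DMSO). RNA isolated; JUN measured by qRT-PCR against three housekeeping genes; gain or loss fitted relative to DMSO.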
# [17] = read-out: Lipase C (LIPC), LIPC (gene 3990); test: LTEA_HepaRG_LIPC: Life Technologies and Expression Analysis (LTEA) Assay for Lipase C (LIPC) using HepaRG (AID 2283514)
# Procedure, shortened: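 Read-out is LIPC transcript level by TaqMan qRT-PCR, normalized to three housekeeping genes, after 48 h chemical treatment of human HepaRG liver cells. Curves span eight concentrations topping at 100 uM; activity in either direction scored relative to 0.5% DMSO.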
# [18] = read-out: Lipoprotein lipase (LPL), LPL (gene 4023); test: LTEA_HepaRG_LPL: Life Technologies and Expression Analysis (LTEA) Assay for Lipoprotein lipase (LPL) using HepaRG (AID 2283515)
# Procedure, shortened: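 Read-out is LPL transcript level by qRT-PCR, normalized to three housekeeping genes and fitted bidirectionally against the DMSO control. Human HepaRG cells received chemicals for 48 h at up to 100 uM.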
# [19] = read-out: Insulin-like growth factor-binding protein 1 (IGFBP1), IGFBP1 (gene 3484); test: LTEA_HepaRG_IGFBP1: Life Technologies and Expression Analysis (LTEA) Assay for Insulin-like growth factor-binding protein 1 (IGFBP1) using HepaRG (AID 2283508)
# Procedure, shortened: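 mRNA induction or loss was quantified by qRT-PCR after 48 h chemical exposure of human HepaRG cells, with 0.5% DMSO as vehicle and baseline. Concentration-response over eight points up to 100 uM.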
# Chain of Hypoxia-inducible factor 1-alpha (Homo sapiens) (Q16665 whole entry, looked up): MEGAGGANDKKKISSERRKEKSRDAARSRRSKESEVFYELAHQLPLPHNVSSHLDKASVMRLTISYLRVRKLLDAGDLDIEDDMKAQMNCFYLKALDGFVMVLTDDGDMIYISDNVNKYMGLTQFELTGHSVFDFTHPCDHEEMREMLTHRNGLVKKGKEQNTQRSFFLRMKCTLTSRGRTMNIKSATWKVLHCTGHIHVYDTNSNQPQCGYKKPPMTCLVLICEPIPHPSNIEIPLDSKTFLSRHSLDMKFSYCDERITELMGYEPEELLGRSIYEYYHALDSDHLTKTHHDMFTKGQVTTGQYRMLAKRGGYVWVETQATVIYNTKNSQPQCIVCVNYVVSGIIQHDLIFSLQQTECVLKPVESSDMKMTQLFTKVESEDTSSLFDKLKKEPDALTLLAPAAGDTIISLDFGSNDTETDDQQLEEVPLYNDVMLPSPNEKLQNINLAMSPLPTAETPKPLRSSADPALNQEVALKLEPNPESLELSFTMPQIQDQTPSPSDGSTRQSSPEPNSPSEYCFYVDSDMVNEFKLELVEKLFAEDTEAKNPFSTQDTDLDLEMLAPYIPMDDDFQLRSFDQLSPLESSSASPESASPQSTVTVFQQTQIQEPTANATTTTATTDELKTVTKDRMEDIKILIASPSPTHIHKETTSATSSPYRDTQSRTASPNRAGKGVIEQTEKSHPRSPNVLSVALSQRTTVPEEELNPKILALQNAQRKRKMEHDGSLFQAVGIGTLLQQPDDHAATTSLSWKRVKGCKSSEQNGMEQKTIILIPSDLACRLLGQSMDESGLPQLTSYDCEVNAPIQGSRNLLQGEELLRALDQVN
smiles,measurement,setting,value
COC(=O)Nc1nc2ccccc2[nH]1,outcome,[1],inactive
same,outcome,[2],inactive
same,outcome,[3],inactive
same,outcome,[4],inactive
same,outcome,[5],inactive
same,outcome,[6],inactive
same,outcome,[7],inactive
same,outcome,[8],inactive
same,outcome,[9],inactive
same,outcome,HGF (gene 3082),inactive
same,outcome,[10],inactive
same,outcome,[11],inactive
same,outcome,[12],inactive
same,outcome,[13],inactive
same,outcome,[14],inactive
same,AC50,[15],7.44 µM (active)
same,outcome,[16],inactive
same,outcome,[17],inactive
same,outcome,[18],inactive
CCCSC(=O)N(CCC)CCC,outcome,[1],inactive
same,outcome,[2],inactive
same,outcome,[3],inactive
same,outcome,[4],inactive
same,outcome,[5],inactive
same,outcome,[6],inactive
same,outcome,[7],inactive
same,outcome,[8],inactive
same,outcome,[9],inactive
same,outcome,HGF (gene 3082),inactive
same,outcome,[10],inactive
same,outcome,[11],inactive
same,outcome,[19],inactive
same,outcome,[12],inactive
same,outcome,[13],inactive
same,outcome,[14],inactive
same,outcome,[15],inactive
same,outcome,[16],inactive
same,outcome,[17],inactive
same,outcome,[18],inactive
c1ccc(NNc2ccccc2)cc1,outcome,[1],inactive
same,outcome,[2],inactive
same,outcome,[3],inactive
same,outcome,[4],inactive
same,outcome,[5],inactive
same,outcome,[6],inactive
same,outcome,[7],inactive
same,outcome,[8],inactive
same,outcome,[9],inactive
same,outcome,HGF (gene 3082),inactive
same,outcome,[10],inactive
same,outcome,[11],inactive
same,outcome,[12],inactive
same,outcome,[13],inactive
same,outcome,[14],inactive
same,outcome,[15],inactive
same,outcome,[16],inactive
same,outcome,[17],inactive
same,outcome,[18],inactive
CO[C@@H]1[C@H](OC(=O)NC(=O)CCl)CC[C@]2(CO2)[C@H]1[C@@]1(C)O[C@@H]1CC=C(C)C,outcome,[1],inactive
same,outcome,[2],inactive
same,outcome,[3],inactive
same,outcome,[4],inactive
same,outcome,[5],inactive
same,outcome,[6],inactive
same,outcome,[7],inactive
same,outcome,[8],inactive
same,outcome,[9],inactive
same,outcome,HGF (gene 3082),inactive
same,AC50,[10],3.17 µM (active)
same,outcome,[11],inactive
same,outcome,[12],inactive
same,outcome,[13],inactive
same,outcome,[14],inactive
same,outcome,[15],inactive
same,outcome,[17],inactive
same,outcome,[18],inactive
COC(=O)c1ccccc1N,outcome,[1],inactive
same,outcome,[2],inactive
same,outcome,[3],inactive
same,outcome,[4],inactive
same,outcome,[5],inactive
same,outcome,[6],inactive
same,outcome,[7],inactive
same,outcome,[8],inactive
same,outcome,[9],inactive
same,outcome,HGF (gene 3082),inactive
same,outcome,[10],inactive
same,outcome,[11],inactive
same,outcome,[12],inactive
same,outcome,[13],inactive
same,outcome,[14],inactive
same,outcome,[15],inactive
same,outcome,[17],inactive
same,outcome,[18],inactive
CCN(CC)CCO,outcome,[1],inactive
same,outcome,[2],inactive
same,outcome,[3],inactive
same,outcome,[4],inactive
same,outcome,[5],inactive
same,outcome,[6],inactive
same,outcome,[7],inactive
same,outcome,[8],inactive
same,outcome,[9],inactive
same,outcome,HGF (gene 3082),inactive
same,outcome,[10],inactive
same,outcome,[11],inactive
same,outcome,[19],inactive
same,outcome,[12],inactive
same,outcome,[13],inactive
same,outcome,[14],inactive
same,outcome,[15],inactive
same,outcome,[16],inactive
same,outcome,[17],inactive
same,outcome,[18],inactive
CCCCC(CC)COC(=O)c1ccc(C(=O)OCC(CC)CCCC)c(C(=O)OCC(CC)CCCC)c1 (configuration not stated),outcome,[1],inactive
same,outcome,[2],inactive
same,outcome,[3],inactive
same,outcome,[4],inactive
same,outcome,[5],inactive
same,outcome,[6],inactive
same,outcome,[7],inactive
same,outcome,[9],inactive
same,outcome,HGF (gene 3082),inactive
same,outcome,[10],inactive
same,outcome,[11],inactive
same,outcome,[12],inactive
same,outcome,[13],inactive
same,outcome,[14],inactive
same,outcome,[15],inactive
same,outcome,[16],inactive
same,outcome,[17],inactive
same,outcome,[18],inactive
